A selection: hits, their analogues and other compounds. The true share with any hit is near 21%.
Cycloheximide cs: counter-screen hit for Shiga toxin inhibitors, cycloheximide; max response, %; cell reporter, cycloheximide protein synthesis inhibition counterscreen; 300,000 tested, 12% active; AID 2314; in the data active means max response mostly above about 13%, no sharp cut-off; inactive means mostly below about 14%; further: read at 38.3 µM for the half of the compounds with a filed dose; 0% is about no effect
Shiga inhibitor: blocks Shiga toxin action in Vero cells | Vero cells, Shiga toxin protein synthesis inhibition reporter | inhibition, % at 38.7 µM | 290,000 tested, 9.2% active; in the data active means inhibition mostly above about 28%, no sharp cut-off; inactive means mostly below about 43%; further: 0% is about no effect
Pf growth 48h: inhibits P. falciparum growth in the first generation, 48 h; P. falciparum luciferase growth in erythrocytes, 48 h; 310,000 tested, 5.9% active; Potency, µM (top dose mostly 28.7 µM), without a hit: at the highest dose activity change, negative = inhibition, most hits filed as inhibitors; further: potency means the concentration at half of the fitted maximal effect; on the % scale 0 is the no-effect control and ±100 the full control effect
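Luciferase-expressing P. falciparum in infected erythrocytes (2% hematocrit, 0.1% parasitemia final) in RPMI 1640/0.5% Albumax were exposed to compound for 48 hours at 37 C, 5% CO2; growth read as luminescence.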
NS1 function inh: blocks influenza NS1 protein function | Potency, µM (series often up to 46.1 µM), for inactives: at the highest dose activity, positive = more growth | 270,000 tested, 0.4% active | AID 2326; calls by dose curve; further: potency means the concentration at half of the fitted maximal effect; actives are rising curves; nearly all actives have a fitted effect of over 50% in size
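Recovery from NS1-induced slow growth read by OD600 in budding yeast switched to galactose assay medium (pH 6.0, -URA) at 1:100 dilution. Compound 23 nl per well; the matching strain lacking NS1 serves as control.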
Pf growth 96h: P. falciparum growth inhibition at 96 hours; 320,000 tested, 6.9% active; P. falciparum luciferase reporter growth, 96 h; AID 504834; Potency, µM (series often up to 28.7 µM), for inactives: at the highest dose activity change, negative = inhibition, actives largely listed as inhibitors; further: potency means the concentration at half of the fitted maximal effect; on the % scale 0 is the no-effect control and ±100 the full control effect
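Infected RBCs, 2% Hct / 0.05% parasitemia final; luciferase-reporter P. falciparum; cpd 96 h, 37 C, 5% CO2; luciferase detection reagent; luminescence.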
The depositor's hits bear a star; i = inactive; ? = inconclusive; · = no result given; + = active, no number. Unless noted, the call rests on the fitted dose curve; in most records, active means well fitted inhibition curve with a large enough effect; inconclusive means small, poorly fitted or top-dose-only effect, or another doubt; inactive means no such curve, though single readings can be large or run the other way.

SMILES | Cycloheximide cs | Shiga inhibitor | Pf growth 48h | NS1 function inh | Pf growth 96h
CC(C)CCN(CCC(C)C)C/C(O)=C(\C#N)c1nc(-c2ccccc2)cs1 | -0.7 | -8.0 | · | 3.8% | 2.62µM*
CCOC(=O)/C(C#N)=C/Nc1ccsc1C(C)=O | 7.8 | 21.3 | 29.2% | -4.4% | -3.9%
Cc1ccc(C(=O)/C=C/Nc2cccc([N+](=O)[O-])c2)o1 | 64.3* | 63.4* | 207.9% | -13.0% | ?
OC(COCC(F)(F)C(F)(F)C(F)(F)C(F)F)Cn1c2ccccc2c2ccccc21 (configuration not stated) | -2.0 | 9.0 | 11.7µM* | -78.5% | -19.1%
COc1ccc(S(=O)(=O)NCC(c2cccnc2)N2CCN(c3ccc(F)cc3)CC2)cc1C (configuration not stated) | -5.1 | -6.4 | 4.65µM* | -82.1% | 236.5%
CCN1C(=O)/C(=C2\C=Cc3cc(C)ccc3N2CC)OC1=S | -1.8 | 7.4 | -2.6% | -18.5% | 0.2%
COC(=O)c1nnn(CC(=O)NC(=O)Nc2cccc(Cl)c2C)c1C(=O)OC | 2.4 | -3.6 | 23.7% | · | ?
CNC(=O)c1ccc(-c2ccccc2)s1 | 34.1* | 69.2* | 3.3% | -68.8% | 107.1%
COc1cc(/C=C(\NC(=O)c2ccccc2)C(=O)NC(C(=O)O)c2ccccc2)cc(OC)c1OC (configuration not stated) | 1.8 | 0.9 | -13.4% | 13.4% | -23.4%
CCn1cc(Br)c(C(=O)Nc2ccc(Cl)c(Cl)c2)n1 | 20.9* | 35.4* | 56.1% | -2.2% | 57.0%
CCOC(=O)C1(CC2CCCCO2)CCN(C(=O)Nc2ccccc2SC)CC1 (configuration not stated) | -2.0 | 9.6 | ? | -4.2% | 11.7µM*
COc1ccc(-c2csc(NC(=O)c3c(OC)cccc3OC)n2)cc1 | -3.0 | -7.6 | 5.86µM* | -3.4% | ?
O=C(CCCN1CCC(O)(c2cccc(C(F)(F)F)c2)CC1)c1ccc(F)cc1 | · | · | 8.28µM* | -12.5% | 5.86µM*
O=c1[nH]c(C(Cl)Cl)nc2sc3c(c12)CCN(Cc1ccccc1)C3 | -2.2 | 2.7 | -29.1% | 26.8% | ?
COc1ccc(C2/C=C\CN(CC3CCCCC3)C(Cc3ccccc3)C(=O)N2Cc2ccc(F)cc2)cc1 (configuration not stated) | 6.0 | 15.0 | · | · | ·
CCOC(=O)c1ccc(NC(=O)C(=O)NCc2ccco2)cc1 | -3.0 | 30.5 | 12.9% | 3.2% | 32.2%
O=C(O)c1csc(-c2ccccc2)n1 | 0.4 | -5.4 | 104.0% | -9.4% | 56.6%
CNC(=O)c1cc(C(=O)c2ccc(C(F)(F)F)cc2)c[nH]1 | 26.7* | 60.2* | · | 5.5% | 34.8%
O=C1CC2(CCN(C(=O)c3ccc(F)c(F)c3)CC2)Oc2ccccc21 | · | · | 0.1% | · | 0.8%
Cc1cc(=O)[nH]c(SCC(=O)NNC(=O)Cc2ccccc2)n1 | 10.3 | -2.6 | 31.3% | 3.5% | 13.9%
O=C1OCC2=C1C(c1ccc3c(c1)OCO3)Sc1ccccc1N2 (configuration not stated) | 1.4 | -7.7 | -10.9% | -28.1% | ·
Cc1c(NC(=O)c2nn(CC(C)C)c(=O)c3ccccc23)c(=O)n(-c2ccccc2)n1C | · | · | -12.0% | · | ?
CN(C(=O)c1ccccn1)c1nnc(-c2cccnc2)s1 | 53.9* | 32.3 | 14.9% | -0.5% | -0.8%
CCn1cc(Br)c(C(=O)Nc2ccc(C(=O)OC(C)C)cc2)n1 | 35.6 | 54.9 | ? | -11.0% | ·
CC(C)/C=C1\CC/C(=C\c2ccc(N(C)C)cc2)C1=O | 35.5* | 77.1* | 85.8% | 4.9% | 42.3%
SMILES | Cycloheximide cs | Shiga inhibitor | Pf growth 48h | NS1 function inh | Pf growth 96h
O=C(NC(=S)Nc1ccc2c(c1)OCCO2)c1ccc(F)cc1Cl | 28.3* | 33.8* | 68.8% | 23.0% | 2.1%
CC1=Nc2ccccc2/C1=C\c1nc(-c2ccc(F)cc2)oc1O | 11.4 | 28.9 | · | -1.2% | 7.0%
Cc1ccc(C)c(OCC(=O)Nc2ccc3c(c2)OCO3)c1 | 47.8* | 42.3* | 3.3% | -0.9% | 48.5%
COCCOC(=O)N/C=C\c1nc2ccccc2c(=O)[nH]1 | -2.5 | 22.3 | 44.5% | -2.6% | -1.0%
CCn1c(NC(=O)c2ccccc2F)c(-c2cccs2)c(=O)c2ccccc21 | -1.1 | 10.7 | -47.3% | 6.4% | ?
COc1ccc(S(=O)(=O)Nc2ccccc2C(=O)Nc2nc(-c3ccc(F)cc3)cs2)cc1OC | 1.1 | 3.9 | 3.29µM* | -52.1% | ?
O=C(NNC(=S)Nc1ccccc1)c1ccc(O)cc1 | 45.2* | 73.4* | 19.9% | 2.9% | i
COc1ccc(C(=O)Cn2nnc(-c3ccccc3NC(=O)C3CCCCC3)n2)cc1 | -5.0 | 11.8 | 11.7µM* | 12.9% | ·
O=C(NNc1nc2ccc(Cl)cc2s1)c1cc(-c2cccs2)nc2ccccc12 | -3.8 | 0.1 | ? | -18.8% | 7.38µM*
COc1ccc(C(=O)NCC(=O)OCc2csc(-c3ccccc3)n2)cc1 | 11.4 | -49.3 | 30.9% | -15.0% | 43.5%
CCOC(=O)C1(CC2CCCCO2)CCN(C(=O)Nc2ccc(C)c(C)c2)CC1 (configuration not stated) | 0.9 | 20.9 | ? | 0.5% | ?
C(=N\Nc1ncnc2sc3c(c12)CCC3)/c1ccncc1 | -7.4 | -33.7 | ? | -17.5% | 40.1%
COc1ccc(CC(=O)Nc2cc3oc4ccccc4c3cc2OC)cc1 | 62.7* | 111.4* | 45.7% | 12.6% | 10.4µM*
Cc1n[nH]c(C)c1CCOc1ccc(C(C)C)cc1 | 32.0 | 49.3* | -0.6% | -69.3% | 13.2%
COC(=O)CSc1nnc(-c2ccc(S(=O)(=O)NCc3ccccc3Cl)cc2)o1 | 1.7 | -10.6 | ? | 1.2% | ·
Clc1cccc(C2Nc3cccc4cccc(c34)N2)c1 | 0.5 | -7.5 | 7.38µM* | 29.9% | 62.7%
CCCCn1c(N)c(N(CCC(C)C)C(=O)c2c(C)noc2C)c(=O)[nH]c1=O | · | · | -0.3% | · | 37.8%
COc1cc(NC(=O)C2CCN(c3cnccn3)CC2)cc(OC)c1OC | 1.1 | -4.3 | -11.7% | -2.7% | -20.9%
Cc1ccc(NC(=O)CN(C)C(=O)c2cc3c(s2)CCCCC3)cc1 | · | · | 5.5% | · | 31.3%
COc1ccc(N/C(=N/c2nc(C)cc(C)n2)NC(=O)c2ccccc2)cc1 | -1.5 | 4.4 | 23.8% | 9.8% | -13.2%
CCn1c(COc2ccccc2C)nnc1SCC(=O)CC(=O)Nc1ccccc1 | 5.3 | -1.7 | 10.4µM* | ? | 25.7%
Cc1nc(Nc2ccccc2)sc1C(=O)c1ccc(F)cc1 | 67.2* | 142.9* | ? | -9.7% | ?
CCC/C=N/NC(=O)c1ccc(F)cc1 | 23.7* | 75.1* | ? | · | -19.8%
S=c1nc2ccccc2c2nc(-c3ccccc3)[nH]n12 | 1.7 | 21.7 | 4.65µM* | -30.7% | 46.0%
O=C(CSc1ccccc1)Nc1ccc2sccc2c1 | 45.1* | 44.5* | 48.9% | -1.2% | 41.6%
Cc1ccc(/C(O)=C2\C(=O)C(=O)N(C)C2c2ccccc2[N+](=O)[O-])cc1 (configuration not stated) | 36.9* | · | 56.5% | -6.7% | 63.3%
